Compound activity from PubChem.
Sampled rows, rich in hits. Any-hit rate of the full collection: about 1.8%.
PKD1 inh = blocks activity of human protein kinase D1; Q15139; PKD1 kinase fluorescence polarization assay; inhibition, % (no concentration beside the values); 200,000 tested, 0.056% active; AID 797
Target sequence (Q15139 whole entry, looked up): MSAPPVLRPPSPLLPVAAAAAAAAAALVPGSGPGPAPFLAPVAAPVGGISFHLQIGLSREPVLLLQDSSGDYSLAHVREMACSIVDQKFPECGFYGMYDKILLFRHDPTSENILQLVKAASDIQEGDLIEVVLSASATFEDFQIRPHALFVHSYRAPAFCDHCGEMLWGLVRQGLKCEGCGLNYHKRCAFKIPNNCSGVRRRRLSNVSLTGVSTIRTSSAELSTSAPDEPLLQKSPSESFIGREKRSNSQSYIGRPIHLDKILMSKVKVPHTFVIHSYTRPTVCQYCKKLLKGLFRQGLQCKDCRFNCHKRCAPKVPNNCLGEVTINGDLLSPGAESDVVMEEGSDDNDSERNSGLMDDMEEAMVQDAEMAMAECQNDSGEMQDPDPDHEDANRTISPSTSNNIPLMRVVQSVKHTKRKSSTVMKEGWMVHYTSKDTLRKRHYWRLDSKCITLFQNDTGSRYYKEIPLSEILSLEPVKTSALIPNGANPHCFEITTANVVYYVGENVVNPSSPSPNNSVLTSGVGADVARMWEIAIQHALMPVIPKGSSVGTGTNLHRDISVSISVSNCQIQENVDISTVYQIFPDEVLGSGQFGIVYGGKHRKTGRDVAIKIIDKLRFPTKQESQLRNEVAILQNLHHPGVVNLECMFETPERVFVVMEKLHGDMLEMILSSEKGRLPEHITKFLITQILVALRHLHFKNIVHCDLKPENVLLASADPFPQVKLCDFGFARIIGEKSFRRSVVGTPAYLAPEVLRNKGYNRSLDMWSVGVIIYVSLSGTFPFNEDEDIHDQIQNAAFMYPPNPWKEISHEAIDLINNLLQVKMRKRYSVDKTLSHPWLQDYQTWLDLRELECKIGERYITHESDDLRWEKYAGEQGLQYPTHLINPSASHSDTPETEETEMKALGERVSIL
HDAC3 inhib = human HDAC3 inhibition; recombinant HDAC3, fluorogenic peptide/trypsin coupled, fluorescence; inhibition, % at 8.3 µM; 320,000 tested, 0.15% active; AID 2718; in the data active = inhibition above about 26%, passing the limit was not always enough
GRK2 aptamer HTS = human GRK2 inhibition via aptamer displacement; P25098; bead flow cytometry, FAM-aptamer displacement from GRK2; inhibition of aptamer binding, % at 10 µM; 330,000 tested, 0.59% active; AID 488847;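 active = inhibition of aptamer binding above 40%, roughly 3 SD of noise, on plates passing a quality check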;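 note: median bead fluorescence of bound FAM aptamer so fluorescent compounds give negative values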
DSG3 Ab inh = inhibitors of pemphigus antibody binding to human desmoglein-3 | 310,000 tested, 0.48% active | P32926 | DSG3-coupled beads, scFv-anti-DSG3-GFP binding, flow cytometry; stronger effect = lower value | binding (percent of control), % at 10 µM;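 active = binding more than 3 SD below its plate's average and above zero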;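 note: hits lower antibody fragment binding to DSG3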
VLA-4 inh = inhibition in a human VLA-4 binding assay; P13612; AID 2557; 330,000 tested, 0.2% active; inhibition, % (about 7 µM as worked out from the volumes in the protocol); VLA-4 expressing cells, ligand binding flow cytometry
LANA-H2A inh = blocks KSHV LANA binding to histone H2A/H2B; inhibition, % (test concentration not listed); 320,000 tested, 0.6% active; cell-free LANA-H2A/H2B peptide, fluorescence polarization; Q9QR71; AID 2629; in the data active = inhibition mostly above about 10%, no sharp cut-off; inactive = mostly below about 6.7%
Starred values were filed as active, the others as inactive; . = not tested or not shown; + = active, no number. Cut-off read from the data, not from the text of the source, unless noted: active = inhibition above about 50%; inactive = the rest.

SMILES | PKD1 inh | HDAC3 inhib | GRK2 aptamer HTS | DSG3 Ab inh | VLA-4 inh | LANA-H2A inh
CCn1cc(C(=O)O)c(=O)c2cc(F)c(N3CCNCC3)cc21 | 2.2 | . | 6.0 | 115.2 | 2.7 | 70.7*
CCOc1ccc(C(=O)Nc2ccc(C(=O)N3CCOCC3)cc2)c(OCC)c1 | . | 1.1 | 1.0 | 105.4 | -4.1 | 3.4
Cc1ccnc(NS(=O)(=O)c2ccc3ccccc3c2)n1 | . | 2.1 | 0.0 | 112.2 | 0.1 | -3.5
CCN1CCN(c2ccc(S(=O)(=O)N3CCOCC3)cc2NC(=O)CCC(C)C)CC1 | . | -2.8 | 0.0 | 104.6 | -8.1 | 1.3
O=C(CCSCc1ccc(Cl)cc1)NCCc1ccccc1 | 7.2 | -8.5 | 2.0 | 102.7 | 2.1 | -7.4
Brc1ccc(-c2noc3c2-c2nc(-c4ccccc4)sc2CC3)cc1 | . | 7.4 | 0.0 | 103.6 | 27.2 | 0.1
CCOc1cc(C(=O)N=c2sccn2C)ccc1OC(F)F | . | 6.7 | 0.0 | 127.5 | 10.1 | 20.0*
Cn1c(SCc2cccc(F)c2)nnc1-c1cnccn1 | . | 4.1 | 4.0 | 77.3* | 9.5 | -2.2
COc1ccc(-c2ccc(-c3nc4c(c(=O)[nH]c(=O)n4Cc4ccccc4)n3C)o2)c([N+](=O)[O-])c1 | -18.0 | -3.3 | 0.0 | 76.3* | -5.2 | -3.3
O=C(c1ccccc1)N1CCN(S(=O)(=O)c2cccc(NS(=O)(=O)c3ccccc3)c2)CC1 | -4.2 | -0.5 | 3.0 | . | -3.2 | 0.8
O=C(CN1C(=O)/C(=C/c2ccco2)SC1=S)NC1CCS(=O)(=O)C1 (centres undefined) | . | 6.5 | 45.0* | -6.6* | -7.0 | -0.8
CC(OC(=O)c1ccc(S(=O)(=O)NCc2ccco2)cc1)C(=O)Nc1ccccc1 (centres undefined) | . | 2.3 | 0.0 | 99.2 | 3.2 | 14.0*
Nc1nc(-c2ccco2)nn1C(=O)c1ccccc1Cl | -0.2 | . | . | 95.3 | . | .
CSc1ccccc1NC(=O)Cn1ccsc1=N | -5.5 | -6.5 | 3.0 | 98.4 | 11.1 | 10.7*
O=C(COc1ccc(S(=O)(=O)N2CCCC2)cc1Cl)NCc1cccnc1 | . | -1.6 | 0.0 | 103.8 | -1.0 | 2.1
CC(=O)c1ccc(N2CCN(C(=S)Nc3cccc(Cl)c3)CC2)cc1 | -5.0 | -0.1 | 0.0 | 59.8* | 13.1 | 8.3
COc1nc(Nc2ccc(O)cc2)nc(OC(C(F)(F)F)C(F)(F)F)n1 | -7.5 | 14.0 | 0.0 | 103.1 | 17.3 | 0.2
Nc1cccc(Nc2nc(OC(C(F)(F)F)C(F)(F)F)nc(OC(C(F)(F)F)C(F)(F)F)n2)c1 | -5.9 | 49.3* | 0.0 | 110.3 | 19.1 | 2.1
Cc1ccc(S(=O)(=O)N(C)C)cc1NC(=S)N(C)C1CCN(C)CC1 | . | -0.1 | 0.0 | 102.6 | 4.9 | -0.2
O=C(c1ccco1)N1CCN(C(=O)c2cc(-c3ccccc3)nc3ccccc23)CC1 | -2.1 | -0.1 | 0.0 | . | -2.7 | -0.8
N#Cc1c(-c2ccc(F)cc2)cc(-c2ccccc2)nc1SCC(=O)NCC(=O)O | . | 9.0 | 0.0 | 62.7* | -1.2 | -5.8
CCOc1ccc(S(=O)(=O)N2CCOCC2)cc1NC(=O)c1ccccc1F | . | -0.5 | 1.0 | 103.4 | 6.8 | -2.9
COc1ccc(-c2nn(-c3ccccc3)cc2/C=N/NC(=O)c2cccc(S(=O)(=O)Nc3ccccc3OC)c2)cc1 | -12.5 | -12.4 | 0.0 | 83.4* | 6.4 | 1.3
Cc1cc2cc(CNC(=O)c3cccs3)ccc2n1C | -0.3 | 8.5 | 40.0 | 99.3 | -2.9 | 78.2*
O=C(NCc1nnc(SCC(=O)N2CCOCC2)o1)c1ccccc1 | . | . | . | 102.4 | . | .
SMILES | PKD1 inh | HDAC3 inhib | GRK2 aptamer HTS | DSG3 Ab inh | VLA-4 inh | LANA-H2A inh
Cc1ccc(C(=O)N2CCCC(CCC(=O)N3CCN(c4ccccn4)CC3)C2)cn1 (centres undefined) | . | -0.9 | 0.0 | 106.7 | 1.4 | 10.5*
Cc1cccc(NC(=O)C2=C(O)c3ccccc3N(C)S2(=O)=O)c1 | -5.1 | 16.1 | 3.0 | 103.2 | 27.2 | -0.8
CSc1nc(N)nc2c1ncn2CC(=O)N1CCN(Cc2c(C)cc(C)cc2C)CC1 | . | 2.6 | 0.0 | 104.6 | 43.8 | -3.7
COc1ccccc1CN(C)C(=O)c1ccc(S(=O)(=O)NCc2ccco2)cc1 | . | -1.7 | 44.0* | 95.0 | 34.0 | -0.3
CC(=O)N1CCN(C(=O)Cn2c(=O)oc3ccccc32)CC1 | 2.8 | 3.9 | 0.0 | 105.1 | -3.1 | -2.9
CCOc1cc(N2CCOCC2)c(OCC)cc1NC(=O)c1[nH]c(C)c(C(C)=O)c1C | . | 4.4 | 3.0 | 101.4 | 0.0 | -3.8
Cc1nc(-c2ccc(S(=O)(=O)Nc3cccc(Cl)c3)cc2)co1 | . | -0.2 | 2.0 | 59.2* | 10.4 | -4.3
O=C(CCOc1ccccc1)Nc1ccc([N+](=O)[O-])cc1 | 1.9 | -0.4 | 0.0 | 95.1 | -4.2 | 14.6*
CC(C)C[C@H](NC(=O)NC(C)C)C(=O)O | 2.1 | -7.6 | 19.0 | 100.1 | 8.5 | 16.4*
O=C(Nc1ccc([N+](=O)[O-])cc1)C1C(c2ccccc2)=C1c1ccccc1 | -2.5 | 3.9 | 0.0 | 99.4 | 11.9 | 17.7*
O=C(c1ccc(CNS(=O)(=O)c2ccccc2)cc1)N1CCN(c2ccccn2)CC1 | 0.7 | -6.3 | 5.0 | 98.3 | -2.1 | -5.5
Nc1nc(SCC(=O)N2N=C3/C(=C/c4ccco4)CCCC3C2c2ccco2)n[nH]1 (centres undefined) | -5.6 | 9.2 | 0.0 | 101.8 | 18.8 | -6.1
CS(=O)(=O)N(CC(=O)Nc1cc(Cl)ccc1Cl)c1ccccc1Cl | -1.3 | -3.3 | 0.0 | 104.5 | -1.6 | -2.3
CCCCn1nc(C(=O)NCC(=O)Nc2c(C)cccc2C)c2ccccc2c1=O | . | 4.2 | 1.0 | 93.8 | 3.2 | +
Cc1cccc(N2C(=O)c3cccc4c(N(C)CCO)ccc(c34)C2=O)c1 | 5.1 | -3.3 | 0.0 | 149.0 | -61.7 | 19.7*
CCCCCCCN1CCN=C1N(C)C | . | 7.3 | 1.0 | 103.2 | 14.8 | -1.7
CCCCc1nnc(NC(=O)Cc2ccc(S(=O)(=O)N3CCOCC3)s2)s1 | . | -16.9 | 0.0 | 108.4 | -39.5 | .
COC(=O)C1CCN(C(=O)c2cc(-c3ccco3)nc3ccccc23)CC1 | . | -87.5 | 76.0* | 40.6 | -10.9 | 5.2
NC(=O)C1CCCN(Cc2c(C(=O)N3CCc4ccccc4C3)nc3ccc(Cl)cn23)C1 (centres undefined) | . | 0.1 | 1.0 | . | -9.0 | 99.3*
c1ccc(CSc2nnc3c(n2)OC(c2ccco2)Nc2ccccc2-3)cc1 (centres undefined) | 2.3 | -1.6 | 0.0 | 61.5* | 6.6 | -3.6
Cc1c(Cl)cccc1N(CC(=O)N1CCCCCC1)S(C)(=O)=O | -6.9 | -1.6 | 3.0 | 100.0 | 4.4 | -4.5
COC(=O)[C@@]1(Cc2ccc(F)cc2)[C@H]2c3cc(C(=O)N4CCCC4)n(CCc4ccccn4)c3C[C@H]2CN1C(=O)c1ccccc1 | 5.0 | -0.7 | 0.0 | . | 29.8 | 17.9*
CC(=O)c1cccc(NC(=O)Cn2cnc(S(=O)(=O)N3CCCC3)c2)c1 | . | -2.7 | 0.0 | . | 1.0 | -2.7
C(=NOCc1ccccc1)c1cccnc1 | . | . | . | 89.3 | . | .
O=C(CSc1nnc(CNC(=O)c2ccc(F)cc2)o1)NCC1CCCO1 (centres undefined) | . | -2.4 | 0.0 | 109.4 | 9.8 | 17.8*
O=C(COc1ccc(Cl)cc1)NNC(=O)c1ccncc1 | . | 2.1 | 3.0 | 98.7 | -0.1 | 38.6*
CC(C)(C)c1nnc(N/N=C/c2cc(Br)ccc2O)n(N)c1=O | 12.7 | 9.9 | 5.0 | 113.9 | 21.8 | +
CN(CC(=O)Nc1cccc(F)c1)C(=O)c1cccc(-n2cccc2)c1 | . | 5.0 | 14.0 | 95.9 | 8.9 | 5.1
